An excerpt weighted towards active compounds, which were near 12% of everything screened.
Sm TGR inh: qHTS Assay for the Inhibitors of Schistosoma Mansoni Peroxiredoxins. AID 485364, 2010. 360,000 compounds, 3% hits. Potency, µM (doses to about 114 µM), for the others: at the highest dose activity change, negative = inhibition, actives largely listed as inhibitors. purified TGR, DTNB reduction, TNB absorbance 405 nm; note: % is set by controls: 0 for no effect and ±100 for the full control effect; nearly all actives have a fitted effect of over 60% in size
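First, TGR (20 nM dispensed) and NADPH were mixed with compound. Second, a 15 min room-temperature incubation followed. Third, further NADPH and then DTNB were added to start the reaction. Finally, TNB absorbance was monitored kinetically.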
AmpC detergent: qHTS Inhibitors of AmpC Beta-Lactamase (assay with detergent) | P00811 | AmpC hydrolysis of nitrocefin, absorbance 480 nm, 0.01% Triton | Potency, µM (titrated, usually from 114 µM), for inactives: at the top dose activity change, negative = inhibition, actives largely listed as inhibitors | 370,000 compounds, 0.041% hits;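 note: 0% = no-compound wells and -100% = no-enzyme wells; nearly all actives have a fitted effect of over 25% in size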
Target sequence (P00811 whole entry, looked up): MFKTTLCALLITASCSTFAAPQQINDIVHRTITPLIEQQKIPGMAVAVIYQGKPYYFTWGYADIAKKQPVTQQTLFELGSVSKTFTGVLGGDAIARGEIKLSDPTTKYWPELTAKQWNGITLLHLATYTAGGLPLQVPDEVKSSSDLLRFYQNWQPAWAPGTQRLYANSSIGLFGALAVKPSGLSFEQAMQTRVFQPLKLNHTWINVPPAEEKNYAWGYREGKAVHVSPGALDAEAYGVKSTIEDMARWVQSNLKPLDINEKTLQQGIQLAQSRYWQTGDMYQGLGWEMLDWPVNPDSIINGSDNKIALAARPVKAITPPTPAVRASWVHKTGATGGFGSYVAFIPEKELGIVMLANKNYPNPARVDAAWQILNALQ
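AmpC (5.3 nM in the dispensed reagent) in 20 mM phosphate pH 7.0 with 0.01% (detergent screen) or 0.0001% Triton X-100 was preincubated with compounds for 15 min at room temperature. Nitrocefin was then added from an 800 uM solution, and hydrolysis was followed at 480 nm.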
AmpC inh no detg: qHTS Inhibitors of AmpC Beta-Lactamase (assay without detergent); P00811; AmpC nitrocefin hydrolysis, absorbance 480 nm, 0.0001% Triton; Potency, µM (top dose mostly 57.1 µM), inactives show at the top dose activity change, negative = inhibition, actives largely listed as inhibitors; 330,000 compounds, 0.52% hits;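 note: plate controls were no compound for no effect and no enzyme for full effect; nearly all actives have a fitted effect of over 20% in size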
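20 mM phosphate pH 7.0 + 0.01% (detergent screen) or 0.0001% Triton X-100; 5.3 nM AmpC reagent; cpd preinc 15 min RT; nitrocefin (800 uM stock) to start; A480 q20 s × 4 min; Activity was normalised to no-enzyme and no-compound control wells.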
Pf growth 96h: Primary qHTS for delayed death inhibitors of the malarial parasite plastid, 96 hour incubation; P. falciparum luciferase reporter growth, 96 h; Potency, µM (doses to about 28.7 µM), for inactives: top-dose activity change, negative = inhibition, most hits filed as inhibitors; 320,000 compounds, 6.9% hits; AID 504834, 2011; note: % is set by controls: 0 for no effect and ±100 for the full control effect
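Readout is luminescence from an integrated firefly luciferase in P. falciparum. Red cells, 2% hematocrit and 0.05% parasitemia final, were cultured with compound through two parasite generations (96 hours) at 37 C, 5% CO2.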
Pf growth 48h: Primary qHTS for delayed death inhibitors of the malarial parasite plastid, 48 hour incubation; P. falciparum luciferase growth in erythrocytes, 48 h; Potency, µM (doses to about 28.7 µM), without a hit: at the highest dose activity change, negative = inhibition, hits mostly inhibitors; 310,000 compounds, 5.9% hits; note: % is set by controls: 0 for no effect and ±100 for the full control effect
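Compounds are pin-transferred into medium, infected erythrocytes (2% hematocrit, 0.1% parasitemia final) are added, and plates sit one parasite generation at 37 C in 5% CO2. Detection reagent is then added and luminescence measured.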
SARS PLpro yeast: qHTS of Yeast-based Assay for SARS-CoV PLP; S. cerevisiae expressing SARS-CoV PLpro, growth rescue; Potency, µM (series often up to 32.9 µM), without a hit: at the highest dose activity, positive = growth rescue, hits mostly activators; 330,000 compounds, 0.19% hits; AID 485353, 2010; calls by dose curve; note: 0% is about no effect; nearly all actives have a fitted effect of over 55% in size
* marks the source's active call; other numbers are inactive results; [ ] = another dose, or the depositor's remark. Unless noted, calls come from the whole dose curve; as a rule, active = well fitted curve in the direction sought with a large enough effect; inconclusive = small, poorly fitted or top-dose-only effect, or another doubt; inactive = no such curve, though single readings can be large; an effect the other way counts as inactive or inconclusive. Potency is the fitted concentration of half-maximal effect.

How did C(=N\n1cnc2ccccc21)/c1cccnc1 do in these assays?
Sm TGR inh: 5%; AmpC detergent: 4%; AmpC inh no detg: -13%; Pf growth 96h: -4%; SARS PLpro yeast: 10%

How did COc1ccc(-n2ccc(-c3nn(-c4cccc(C(F)(F)F)c4)ccc3=O)n2)cc1 do in these assays?
Sm TGR inh: -1%; AmpC detergent: -13%; AmpC inh no detg: 105%; Pf growth 96h: 3.3µM*; Pf growth 48h: 7.4µM*; SARS PLpro yeast: 4%

Results for COc1ccc(-n2c(C)c(C)c3c(NCCCN(C)C)ncnc32)cc1 ?
Sm TGR inh: -1%; AmpC detergent: -3%; AmpC inh no detg: 46%; Pf growth 96h: -14%; Pf growth 48h: -18%; SARS PLpro yeast: 1%

What do the screens show for `CCCSc1nc(C)c(CC(=O)O)c(=O)[nH]1`?
Sm TGR inh: -10%; AmpC detergent: inconclusive; AmpC inh no detg: -16%; Pf growth 96h: 1%; Pf growth 48h: 12%; SARS PLpro yeast: 3%

Results for COc1ccc(Cc2nnc(NS(=O)(=O)c3ccc(Cl)cc3)s2)cc1OC ?
Sm TGR inh: 3%; AmpC detergent: 1%; AmpC inh no detg: -23%; Pf growth 96h: 5%; Pf growth 48h: -13%; SARS PLpro yeast: -1%

How did O=C(N/N=C/C(Br)=C\c1ccccc1)c1ccc2nc[nH]c2c1 do in these assays?
Sm TGR inh: -20%; AmpC detergent: -4%; AmpC inh no detg: -33%; Pf growth 96h: inconclusive; Pf growth 48h: 23%; SARS PLpro yeast: -23%

How did [O-][N+]1=c2ccc(Nc3ccccc3)cc2=NC12CCCCC2 do in these assays?
Sm TGR inh: -19%; AmpC detergent: inconclusive; AmpC inh no detg: -5%; Pf growth 48h: 9.3µM*; SARS PLpro yeast: -26%

How did CCc1sc(N(C(=O)Cc2ccccc2)c2ccccc2)nc1-c1ccccc1 do in these assays?
Sm TGR inh: 0%; AmpC detergent: -5%; AmpC inh no detg: -23%; Pf growth 48h: 13µM*; SARS PLpro yeast: -2%

What do the screens show for `Cc1nn(-c2nnc(NCc3ccccc3)nn2)c(C)c1Br`?
Sm TGR inh: -28%; AmpC detergent: -2%; AmpC inh no detg: -17%; Pf growth 96h: 0.33µM*; Pf growth 48h: 0.59µM*; SARS PLpro yeast: -43%

Results for O=C1Cc2ccccc2N1c1ccccc1 ?
Sm TGR inh: -4%[11.4 µM]; AmpC detergent: -8%; AmpC inh no detg: -19%; SARS PLpro yeast: 1%

How did COc1ccccc1NC(=S)N1CCC(c2nc3cc(C)c(C)cc3[nH]2)CC1 do in these assays?
Sm TGR inh: 3%; AmpC detergent: 0%; AmpC inh no detg: -20%; Pf growth 96h: 12µM*; Pf growth 48h: inconclusive; SARS PLpro yeast: 0%

What do the screens show for `Cc1ccc(Nc2nnc(SCC(=O)NC3CC3)s2)cc1`?
Sm TGR inh: -3%; AmpC detergent: 10%; AmpC inh no detg: -22%; Pf growth 96h: inconclusive; Pf growth 48h: inconclusive; SARS PLpro yeast: 2%

How did COc1ccc(-c2c3c(=O)n(C)c(=O)n(C)c3cn2-c2ccc(O)cc2)cc1 do in these assays?
Sm TGR inh: 45µM*; AmpC detergent: -9%; AmpC inh no detg: -35%; Pf growth 96h: 10%; Pf growth 48h: 28%; SARS PLpro yeast: 2%

Results for Cc1cc(CN2CCC(N3CCC(C(=O)NC4CC4)CC3)CC2)cc(C)c1O ?
Sm TGR inh: 45µM*; AmpC detergent: 2%; AmpC inh no detg: -5%; Pf growth 96h: 32%; Pf growth 48h: inconclusive; SARS PLpro yeast: 2%

How did CCCCN(C)C(=O)C1CCN(CCCc2ccccc2)CC1 do in these assays?
Sm TGR inh: 14%; AmpC detergent: inconclusive; AmpC inh no detg: 80%; Pf growth 48h: 2.3µM*; SARS PLpro yeast: 11%

How did CC(C)(Oc1ccc(Cl)cc1)C(=O)Nc1ccc(-c2nc3ncccc3o2)cc1 do in these assays?
Sm TGR inh: 10%; AmpC detergent: 8%

How did CCOC(=O)c1noc2ncn(CC(=O)Nc3ccc(OC)c(Cl)c3)c(=O)c12 do in these assays?
Sm TGR inh: -30%; AmpC detergent: 29%

What do the screens show for `COc1cc(NC(C)C(=O)N2CC(C)OC(C)C2)cc(OC)c1` (centres undefined)?
Sm TGR inh: -9%; AmpC detergent: -13%; AmpC inh no detg: 91%; Pf growth 48h: 4.7µM*; SARS PLpro yeast: -1%

What do the screens show for `CNC(=O)c1nnsc1S(=O)c1ccc(Cl)cc1` (centres undefined)?
Sm TGR inh: 0.32µM*; AmpC detergent: inconclusive; AmpC inh no detg: -41%; Pf growth 96h: inconclusive; Pf growth 48h: 15µM*; SARS PLpro yeast: -32%

How did COc1cccc(NC(=O)CSc2nc3c(c(=O)n2C)SC(C)C3)c1 (centres undefined) do in these assays?
Sm TGR inh: -12%; AmpC detergent: -7%; AmpC inh no detg: -29%; Pf growth 96h: 9.3µM*; Pf growth 48h: 12µM*; SARS PLpro yeast: -15%

What do the screens show for `COc1ccc(OC)c(NC(=O)CSc2nncc3ccc(OC)c(OC)c23)c1`?
Sm TGR inh: -2%; AmpC detergent: 1%; AmpC inh no detg: 86%; Pf growth 96h: 9.3µM*; Pf growth 48h: inconclusive; SARS PLpro yeast: 0%

What do the screens show for `CCN1CCN(c2ccc(S(=O)(=O)N3CCCCC3)cc2NC(=O)COc2ccc(Cl)c(C)c2)CC1`?
Sm TGR inh: -18%; AmpC detergent: -12%; AmpC inh no detg: 65%; Pf growth 96h: inconclusive; Pf growth 48h: 4.7µM*; SARS PLpro yeast: 1%

Bioassay records deposited in PubChem BioAssay by National Center for Advancing Translational Sciences (NCATS).
